# Shown are actives, neighbours in structure and some others; about 3% of the full set was active somewhere.
# Sm TGR inh = blocks Schistosoma mansoni thioredoxin glutathione reductase. Q962Y6. purified TGR, DTNB reduction, TNB absorbance 405 nm. Potency, µM (doses to about 114 µM), hits mostly inhibitors. 360,000 compounds, 3% hits. AID 485364; active means well fitted inhibition curve with a large enough effect; inconclusive means small, poorly fitted or top-dose-only effect; inactive means no such curve, though single readings can be large or run the other way; further: nearly all actives have a fitted effect of over 60% in size
#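 TGR 20 nM + NADPH 100 uM (dispensed conc.), cpd preinc 15 min RT; start with NADPH (500 uM addition) then DTNB (15 mM addition). Kinetic TNB absorbance, 405 nm filter. Four-parameter Hill fit across titration.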
# SARS PLpro yeast = inhibitors of SARS-CoV papain-like protease in yeast; S. cerevisiae expressing SARS-CoV PLpro, growth rescue; Potency, µM (highest dose often 32.9 µM), most hits filed as activators; 330,000 compounds, 0.19% hits; calls by dose curve; further: nearly all actives have a fitted effect of over 55% in size
# Numbers stand for hits; n = inactive; u = inconclusive; x = not tested or not shown.
SMILES,Sm TGR inh,SARS PLpro yeast
Cc1noc(C)c1C(=O)NNc1ccc(C(C)C)cc1,20µM,n
CCOC(=O)C1=C(O)/C(=C\c2cccs2)N=C1C,n,n
COc1ccc(CCNC(=O)C(=O)NCC(c2ccco2)S(=O)(=O)c2cccs2)cc1 (centres undefined),31.6µM,x
O=C(O)COc1ccc2c(c1)O/C(=C\c1cccs1)C2=O,n,n
COc1cccc(NC(=O)CSc2nc(=O)n(Cc3ccccn3)c3c2CCC3)c1,n,x
Cc1ccc(N2CC(NC(=O)c3cccc(Cl)c3)CC2=O)cc1C (centres undefined),n,x
Oc1cccc(N2Cc3ccccc3C2)c1,10µM,n
CCN(CC)C(=O)Cn1cc(SCC(=O)NCc2ccco2)c2ccccc21,n,n
CCOC(=O)C1=C(O)/C(=C\c2ccc(CNC(=O)C(=O)Nc3ccccc3)o2)N=C1C,8.9µM,n
COc1cc(NS(=O)(=O)c2ccc3c(c2)CC(C)N3C(=O)C2CCC2)cc(OC)c1OC (centres undefined),n,x
CCCC1=[N+](CC)CCn2c(C)ccc21,n,n
Cc1ccc(Nc2ccc(N3CCN(C(=O)c4ccc([N+](=O)[O-])cc4Cl)CC3)nn2)cc1,n,x
COc1cccc(-c2n[nH]c(=S)n2Cc2ccco2)c1,35µM,n
CCC(=O)Nc1ccc(C=C(C(C)=O)C(C)=O)cc1,u,n
O=C1CC(N2CCOCC2)C(=O)N1c1ccccc1Cl (centres undefined),50µM,n
Cc1ccccc1NC(=O)Cc1nc(COC(=O)c2ccc(NC(N)=O)cc2)cs1,x,n
CC(=O)Nc1ccccc1-c1nc2ccccc2n(C(C)C(=O)Nc2ccccc2C(F)(F)F)c1=O (centres undefined),n,x
Cc1ccc(-c2nc3cnccn3c2Nc2ccc3c(c2)OCO3)o1,50µM,n
COc1ccccc1CN1CCC(CNC(=O)c2cnn(-c3ccc(Cl)cc3)c2C2CCN(C(=O)OC(C)(C)C)CC2)CC1,n,x
CCOC(=O)c1sc2nc(CN3CCCCC3)nc(Cl)c2c1C,n,n
O=C(Nc1cc(-c2nc3ccccc3o2)ccc1Cl)c1sc2c([N+](=O)[O-])cccc2c1Cl,n,x
Cc1sc2ncn(CC(=O)N3CCN(c4ccc(Cl)cc4)CC3)c(=O)c2c1S(=O)(=O)N1CCN(c2ncccn2)CC1,n,x
CCc1ccc(-c2nc3c(c(SCc4ccccc4)n2)Cc2c(CO)cnc(C)c2O3)cc1,n,x
CCOC(=O)c1n[nH]n2c1nc(=S)c1ccccc12,11µM,n
COC(=O)c1ccccc1NC(=O)COC(=O)c1ccco1,n,n
SMILES,Sm TGR inh,SARS PLpro yeast
Cc1c(NN=C(C#N)C#N)c(=O)n(-c2ccccc2)n1C,22µM,n
Cc1ccc(Nc2c(-c3ccc(C)o3)nc3cnccn23)cc1,10µM,n
O=S(=O)(Nc1cc(Sc2cccc3cccnc23)c(O)c2ccccc12)c1ccccc1,3.5µM,n
O=C(CBr)Nc1c2c(nn1-c1ccccc1)CSC2,35µM,n
CCOc1ccc(NC(=O)Cc2coc3ccc(C)cc23)cc1,n,x
COc1ccc(OC)c(S(=O)(=O)Nc2ccc(O)c3ccccc23)c1,10µM,n
COC(=O)c1cccc(N/C=C(\[N+](=O)[O-])S(=O)(=O)c2ccccc2)c1,u,n
Cc1ccc(-c2nc3cnccn3c2Nc2ccccc2)o1,u,n
Cc1ccc(CSCC(=O)N(C)CC(=O)Nc2ccc(Cl)c(Cl)c2)cc1,n,x
CCOc1ccc(S(=O)(=O)Nc2cc3c(C(=O)OC)c(COC)oc3c3ccccc23)cc1,n,x
CCN(CC)C(=O)COC(=O)c1cc(-c2ccco2)nc2ccccc12,1.8µM,n
Cc1ccc(NNC(=O)c2c(C)noc2C)cc1Cl,u,n
Cc1ccc(NS(=O)(=O)c2cc(NC(=O)C(C)Oc3ccccc3)ccc2C)c(C)c1 (centres undefined),n,n
N/C(CS(=O)(=O)c1ccccn1)=N\OC(=O)c1ccc(Cl)cc1,n,n
CC(=O)Nc1nnc2n1CCS2,n,x
CCC(C)[C@@H](NC(=O)OC(C)(C)C)c1nnc(S(=O)(=O)Cc2cccc(C)c2)o1 (some centres undefined),2µM,n
O=C(CNC(=O)c1ccc(Cl)cc1)OCc1cc(=O)n2nc(C3CC3)sc2n1,n,x
CCN(CCCNC(=O)CSc1cc(=O)n(CC)c2ccccc12)c1ccccc1,n,x
CCC(=O)N1c2ccccc2CC1C(=O)NCCc1ccc(OC)c(OC)c1 (centres undefined),n,x
Cc1ccc(C2C(C#N)=C(N)Oc3c2oc(CO)cc3=O)o1 (centres undefined),40µM,n
Cc1ccc2c(c1Cl)NC(C(=O)O)C1CC(Sc3ccccc3[N+](=O)[O-])C(Cl)C21 (centres undefined),u,n
O=C(c1ccc(-c2cccc([N+](=O)[O-])c2)o1)N1CCN(c2ccc([N+](=O)[O-])cc2)CC1,n,n
Cc1ccc(CNC(=O)c2ccc(CSCc3ccccc3Cl)o2)cc1,n,x
Cc1ccc(C(=O)O)cc1N1CCCC1=O,n,n
CCOc1ccc(CCNC(=O)Cn2c(-c3cccs3)cc3ccccc32)cc1,n,x
SMILES,Sm TGR inh,SARS PLpro yeast
Cc1ccccc1NC(=O)COC(=O)c1ccc(S(C)(=O)=O)c([N+](=O)[O-])c1,1.4µM,n
Cn1c(=O)c2cn(-c3ccccc3)cc2n(C)c1=O,n,n
OC(C#CCN1CCOCC1)(c1ccccc1)C1CC1 (centres undefined),50µM,n
CC(C)(C)c1ccc(C(=O)NC(Cc2c[nH]c3ccccc23)C(=O)OCC(=O)c2ccc(Br)cc2)cc1 (centres undefined),n,x
CN(C)c1ccc(CN(C(=O)c2cccs2)C2CCS(=O)(=O)C2)cc1 (centres undefined),n,n
COc1ccccc1NS(=O)(=O)c1cc2c(cc1Cl)NC(=O)CO2,n,x
CCCCn1c(O)c(C(C)=NCCN2CCOCC2)c(=O)[nH]c1=O,n,n
CCNC(=O)C(=O)NCC(c1cccs1)S(=O)(=O)c1ccc(C)cc1 (centres undefined),u,n
Cc1cc(/C=N/NC(=O)C(O)(c2ccccc2)c2ccccc2)c(C)n1-c1cccc(C(=O)O)c1,32µM,n
Clc1ccc(C(Cl)(Cl)Cl)c(Cl)c1,2.8µM,n
C=CC#CC1(O)CC(C)[N+](C)(C)CC1C (centres undefined),12.6µM,n
CN(C(=O)c1oc(=O)c2ccccc2c1-c1ccccc1)c1cccc(Cl)c1,n,x
Cc1sc2nc(CN3CCCC3)nc(NCc3ccncc3)c2c1C,39.8µM,n
CCOC(=O)c1c(C)[nH]c(C)c1S(=O)(=O)N1CCC(C(=O)Nc2ccc(OC)c(OC)c2)CC1,n,x
CCSc1nnc([C@H](Cc2ccccc2)NC(=O)OC(C)(C)C)o1,n,n
O=C(CCC1N=C2c3ccccc3N=C(SCc3cccc(F)c3)N2C1=O)NCCc1ccccc1 (centres undefined),n,x
O=C1CC(=O)N(Cc2ccco2)C(=O)N1,u,n

# Screening data from PubChem BioAssay.
